This excerpt belongs to a sample that is enriched for hits.
TDP1 cell CPT: qHTS for Inhibitors of human tyrosyl-DNA phosphodiesterase 1 (TDP1): qHTS in cells in presence of CPT | chicken DT40 Tdp1-/-;hTDP1 cells + 20 nM CPT, ATP luminescence, 48 h | Potency, µM (doses to about 46.2 µM), without a hit: at the top dose activity change, negative = growth inhibition, hits mostly inhibitors | actives 12% (n = 420,000) | AID 686979, 2013; also: potency is read from the fitted curve at half-maximal effect; nearly all actives have a fitted effect of over 55% in size
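Cell growth measured by CellTiter-Glo luminescence after a minimum 48 h, 37 C compound exposure with 20 nM CPT in Tdp1-knockout DT40 cells stably expressing hTDP1, seeded 400/well; qHTS titration format.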
HT1080 IDH1KD tx: qHTS for induction of synthetic lethality in tumor cells producing 2HG: qHTS for the HT-1080-IDH1KD cell line; HT-1080 IDH1 knockdown viability, ATP luminescence, 48 h; Potency, µM (highest dose often 46.1 µM), without a hit: top-dose activity, negative = toxicity, usual class: cytotoxic; actives 2% (n = 360,000); AID 686971, 2013;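 also: potency is read from the fitted curve at half-maximal effect; 0% = DMSO wells and -100% = cell-free medium wells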
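HT-1080-IDH1KD cells (IDH1 knocked down), 750/well in RPMI with 5% FBS, treated with compound 48 h at 37 degrees C. Viability by CellTiter-Glo luminescence, normalised to DMSO and no-cell wells; concentration-response curves classed.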
IL-1B inflam inh: qHTS for Inhibitors of Inflammasome Signaling: IL-1-beta AlphaLISA Primary Screen; THP-1 LPS/ATP IL-1B secretion, AlphaLISA, 16 h; active compounds read low; activity change, % at 57.5 µM; actives 4.7% (n = 360,000); AID 743279, 2014; in the data active = activity change below about -50%; inconclusive = mostly about -30% to -49%
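THP-1 cells pretreated 1 hr with compounds (up to 57.5 uM final), then stimulated with LPS (250 ng/mL final) plus ATP (1.25 mM final); secreted IL-1B measured by AlphaLISA after 16 hr, decreased signal indicating inhibition.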
HT1080-NT tox: qHTS for induction of synthetic lethality in tumor cells producing 2HG: qHTS for the HT-1080-NT fibrosarcoma cell line; HT-1080-NT fibrosarcoma viability, CellTiter-Glo ATP luminescence, 48 h; Potency, µM (titrated, usually from 46.1 µM), for the others: at the highest dose activity, negative = less viability, actives largely listed as cytotoxic; actives 1.6% (n = 360,000);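 also: NT is the 2HG producing partner of a matched IDH1 knockdown line; potency is read from the fitted curve at half-maximal effect; 0% = DMSO-treated cells and -100% = media-only wells without cells; nearly all actives have a fitted effect of over 55% in size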
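Viability by CellTiter-Glo luminescence after 48 h compound exposure at 37C of HT-1080-NT cells (750/well, RPMI, 5% FBS). % activity scaled between DMSO wells and medium-only wells, then curve-fitted and categorized by curve class.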
DT40 TDP1 no CPT: qHTS for Inhibitors of human tyrosyl-DNA phosphodiesterase 1 (TDP1): qHTS in cells in absence of CPT | DT40 Tdp1-/- hTDP1 cells, no CPT, ATP luminescence, 48 h | Potency, µM (highest dose often 46.2 µM), without a hit: at the highest dose activity change, negative = growth inhibition, usual class: inhibitors | actives 15% (n = 420,000); also: potency is read from the fitted curve at half-maximal effect; nearly all actives have a fitted effect of over 55% in size
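Compound effects on proliferation are scored in DT40 Tdp1-/-;hTDP1 cells in the absence of CPT. ATP levels (CellTiter-Glo luminescence) are recorded after a ≥48 hr, 37 °C incubation.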
ALOX12 inh: Primary qHTS assay for inhibitors of human arachidonate 12S-lipoxygenase (ALOX12): Round 2; purified 12hLO, xylenol orange hydroperoxide absorbance; Potency, µM (doses to about 108 µM), inactives show at the highest dose activity change, negative = inhibition, actives largely listed as inhibitors; actives 1.1% (n = 580,000); AID 1671190, 2021; also: potency is read from the fitted curve at half-maximal effect
Target sequence (P18054 whole entry, looked up): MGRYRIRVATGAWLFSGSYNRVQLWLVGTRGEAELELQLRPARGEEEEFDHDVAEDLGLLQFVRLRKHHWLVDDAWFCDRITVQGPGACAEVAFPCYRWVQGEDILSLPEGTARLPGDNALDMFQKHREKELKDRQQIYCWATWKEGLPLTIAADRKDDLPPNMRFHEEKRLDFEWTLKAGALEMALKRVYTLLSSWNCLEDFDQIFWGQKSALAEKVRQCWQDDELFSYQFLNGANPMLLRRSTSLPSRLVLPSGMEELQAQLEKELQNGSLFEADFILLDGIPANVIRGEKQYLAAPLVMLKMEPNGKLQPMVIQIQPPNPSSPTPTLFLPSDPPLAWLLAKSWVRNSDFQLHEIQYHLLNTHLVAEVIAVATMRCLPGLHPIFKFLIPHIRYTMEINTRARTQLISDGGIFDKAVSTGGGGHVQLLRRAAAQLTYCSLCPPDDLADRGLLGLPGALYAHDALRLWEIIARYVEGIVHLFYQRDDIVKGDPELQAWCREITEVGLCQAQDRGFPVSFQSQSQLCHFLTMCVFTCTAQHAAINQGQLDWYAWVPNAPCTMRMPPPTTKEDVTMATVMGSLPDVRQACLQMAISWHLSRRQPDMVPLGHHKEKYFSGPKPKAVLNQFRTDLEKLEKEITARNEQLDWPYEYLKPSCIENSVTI
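Purified human 12hLO (150 nM final) in 25 mM Hepes, 0.01% Triton X-100, pH 7.0 was preincubated 15 min at room temperature with compound. Then 40 uM arachidonic acid was added, 30 min. Hydroperoxide was read by Fe-XO absorbance ratio 573/405 nm.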
Active calls of the source: *; ? = inconclusive; / = no result given; [ ] = remark or other dose. Unless noted, calls follow the shape of the dose curve; as a rule, active = well fitted curve in the direction sought with a large enough effect; inconclusive = small, poorly fitted or top-dose-only effect, or another doubt; inactive = no such curve, though single readings can be large; an effect the other way counts as inactive or inconclusive. Unless noted, % is scaled to controls: 0 for no effect and ±100 for the full control effect.

SMILES	TDP1 cell CPT	HT1080 IDH1KD tx	IL-1B inflam inh	HT1080-NT tox	DT40 TDP1 no CPT	ALOX12 inh
COC1C(=O)N(CC2CC2)C12CCN(C(=O)COc1ccc(F)cc1)CC2 (stereo not given)	/	/	/	/	/	9%
COc1ccccc1-c1noc(-c2ccc(N3CCN(c4ccccc4)CC3)c([N+](=O)[O-])c2)n1	23µM*	/	/	/	13µM*	0%
CCOc1ccc(S(=O)(=O)N2CCC(C(=O)N3CCN(c4ccccc4F)CC3)CC2)cc1C	23µM*	-8%	-28	-3%	29µM*	-58%
Cc1ccc(SCCC(=O)OC(C)C(=O)Nc2ccc(C(N)=O)cc2)cc1 (stereo not given)	/	/	/	/	/	-34%
OC(COCc1ccc2c(c1)OCO2)CN1CCCCC1 (stereo not given)	5%	1%	-2	-7%	-21%	-13%
CCOc1ccc(N2C(=O)CC(Sc3nccc(C)n3)C2=O)cc1 (stereo not given)	?	15%	25	11%	?	26%
Cc1ccc(N(CN2CCCC2=O)C(=O)c2ccccc2)cc1	13µM*	-1%	30	0%	13µM*	-6%
O=C([C@@H]1C[C@@H]2C=C[C@H]1C2)N1CCc2c(nc(-c3cccnc3)[nH]c2=O)C1	/	/	/	/	/	10%
COc1ccc(NC(=O)c2ccc(NCCCN3CCOCC3)c([N+](=O)[O-])c2)cc1	21µM*	0%	?	4%	18µM*	?
Cc1nc(NC2CC2)sc1C(=O)NCc1ccncc1	/	/	/	/	/	21%
O=C(Cn1cc(S(=O)(=O)Cc2ccc(F)cc2)c2ccccc21)NCc1ccccc1Cl	?	/	/	/	21µM*	?
O=C(NCc1ccccc1)c1cccc(COc2ccc(Cl)cc2)c1	-14%	-14%	?	-12%	?	0%
C[C@H](CO)N1C[C@H](C)[C@@H](CN(C)C(=O)Nc2ccc(C(F)(F)F)cc2)Oc2ccc(NS(=O)(=O)c3ccc(F)cc3)cc2C1=O	?	-18%	-23	-15%	23µM*	?
Cn1c(=O)c2cc(NC(=O)CC(C)(C)C)ccc2n1-c1ccccc1F	?	22%	-20	?	23µM*	0%
CN(Cc1ccccc1NS(=O)(=O)c1ccc2ccccc2c1)C1CCCCC1	?	-21%	12	-21%	21µM*	-14%
CCc1noc([C@@H]2CC(F)(F)CN2C(=O)c2occc2C)n1	/	/	/	/	/	-2%
S=C(NCc1ccccc1)Nc1ccc(Sc2ccc(Br)cc2)cc1	/	/	/	/	/	28µM*
Cc1cc(C)cc(N2C(N)=NC(N)=NC2c2cccc(Cl)c2)c1 (stereo not given)	?	?	-54*	?	5.2µM*	?
CCCN(C)c1nccnc1OC1CCN(C(=O)C(CC)CC)C1 (stereo not given)	/	/	/	/	/	27%
COc1ccc(CCNC(=O)COC(=O)CNS(=O)(=O)c2ccc(SC)c([N+](=O)[O-])c2)cc1	-10%	16%	10	5%	13%	240%
Cc1ccc(NC(=O)CN2CCN(S(=O)(=O)c3ccc(F)cc3)CC2)cc1C	?	-12%	-13	-1%	-28%	-6%
O=S(=O)(c1ccc2c(c1)OCCO2)N1CCN(c2ncnc3sccc23)CC1	5.2µM*	?	-25	-24%	2.3µM*	13%
